Laboratory results as given in PubChem BioAssay (NCATS).
Inconclusive results are not listed. A number with no mark means an inactive call. Calls of active or inactive are those of the source. Calls come from the whole dose curve; as a rule, active = well fitted inhibition curve with a large enough effect; inconclusive = small, poorly fitted or top-dose-only effect; inactive = no such curve, though single readings can be large or run the other way. Numbered stars: 1 amine (or outer) side, 2 acyl side, 3 side chain; on linkers, the order of the positions; unused ones are H or OH. Bridge positions count the residues as written; N and C are the ends. Square brackets hold non-standard residues; d marks the D form. Peptide text beside a SMILES is read from it. I, II: the chains in the order shown. Actinocin(9to1) = Cc1c2oc3c(C)ccc(C(=O)[*:1])c3nc-2c(C(=O)[*:2])c(N)c1=O; aThr = C[C@H](O)[C@H](N)C(=O)O; NMeV = CN[C@H](C(=O)O)C(C)C; Sar = CNCC(=O)O

Target: Furin (Homo sapiens) (UniProt P09958)
Test: Furin counterscreen qHTS for Zika virus inhibitors (AID 1347149); note: nearly all actives have a fitted effect of over 70% in size;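 for activity change, negative = inhibition: fluorescence gain from furin cutting a BOC-RVRR-AMC peptide substrate over 15 min; top concentration of the series differs between compounds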
Conditions: furin enzymatic counterscreen, fluorogenic substrate; series mostly up to 114 µM; activity change, negative = inhibition: at the top concentration
Source text: Avindra Nath, Ph.D., National Institute of Neurological Disorders and Stroke (NINDS), Bethesda, MD
Radhakrishnan Padmanabhan, Ph.D., Georgetown University (GU), Washington D.C.
Zika Virus causes congenital defects, including microcephaly and is associated with Guillain-Barre syndrome, eningoencephalitis and myelitis in infected adult. […] Using a target-based approach, we hope to establish a screening paradigm to uncover novel, cell-active NS2B-NS3 protease (Zika Virus) specific inhibitors from NCATS' collection of small molecules using qHTS.
Four assay panel was created to identify potential Zika Virus inhibitors. Namely, (1) GU unlinked NS2B-NS3 AMC tagged protease qHTS, (2) GU unlinked NS2B-NS3 Rhodamine tagged protease qHTS, (3) NINDS linked NS2B-NS3 AMC tagged protease qHTS, (4) NINDS linked NS2B-NS3 Rhodamine tagged protease qHTS. Active compounds were re-acquired and re-screened to confirm inhibition. Inhibitors were further screened against various confirmatory and counterscreens in dose response format.
Early Translation Branch (ETB)
National Center for Advancing Translational Sciences (NCATS), Rockville, MD
National Institute of Health (NIH), Bethesda, Maryland
1536-well Furin BOC-RVRR-AMC Protocol:
Human recombinant Furin Serine Protease was purchased from Peprotech (catalog #450-47; full length; Rocky Hill, NJ). Briefly, 3 microL of enzyme (final concentrations of 5 nM), in assay buffer (100 mM HEPES pH 7.0, 1 mM CaCl2 with 0.01% Triton X-100) were dispensed into a 1,536-well solid-bottom black plate (Greiner Bio One, Monroe, NC). Twenty-three nL of compounds (final concentration range 7.28 nM to 114 microM) or control Furin Inhibitor I (Dec-RVKR-CMK; final concentration range 0.248 nM to 8.12 microM) were transferred via Wako Pin-tool (Wako Automation, Richmond, VA). Samples were incubated (RT, protected from light) for 15 minutes followed by a 1 microL substrate addition of BOC-RVRR-AMC (final concentration of 2 microM; Km = ~15 muM90). Plates were then read immediately on a ViewLux High-throughput CCD imager (PerkinElmer, Waltham, MA) equipped with standard UV fluorescence optics (340(30) nm excitation, 450(20) nm emission), then incubated (37C, protected from light) for 15 or 30 minutes (~9% conversion). The change in fluorescence intensity over the 15-minute reaction period was normalized against no-inhibitor and no-enzyme controls and the resulting percent inhibition data were fitted to a 4-parameter Hill equation. Furin Inhibitor I was used as intraplate control.
Potency is the fitted concentration of half-maximal effect.

Sequence of Furin (Homo sapiens) (P09958 whole entry, looked up): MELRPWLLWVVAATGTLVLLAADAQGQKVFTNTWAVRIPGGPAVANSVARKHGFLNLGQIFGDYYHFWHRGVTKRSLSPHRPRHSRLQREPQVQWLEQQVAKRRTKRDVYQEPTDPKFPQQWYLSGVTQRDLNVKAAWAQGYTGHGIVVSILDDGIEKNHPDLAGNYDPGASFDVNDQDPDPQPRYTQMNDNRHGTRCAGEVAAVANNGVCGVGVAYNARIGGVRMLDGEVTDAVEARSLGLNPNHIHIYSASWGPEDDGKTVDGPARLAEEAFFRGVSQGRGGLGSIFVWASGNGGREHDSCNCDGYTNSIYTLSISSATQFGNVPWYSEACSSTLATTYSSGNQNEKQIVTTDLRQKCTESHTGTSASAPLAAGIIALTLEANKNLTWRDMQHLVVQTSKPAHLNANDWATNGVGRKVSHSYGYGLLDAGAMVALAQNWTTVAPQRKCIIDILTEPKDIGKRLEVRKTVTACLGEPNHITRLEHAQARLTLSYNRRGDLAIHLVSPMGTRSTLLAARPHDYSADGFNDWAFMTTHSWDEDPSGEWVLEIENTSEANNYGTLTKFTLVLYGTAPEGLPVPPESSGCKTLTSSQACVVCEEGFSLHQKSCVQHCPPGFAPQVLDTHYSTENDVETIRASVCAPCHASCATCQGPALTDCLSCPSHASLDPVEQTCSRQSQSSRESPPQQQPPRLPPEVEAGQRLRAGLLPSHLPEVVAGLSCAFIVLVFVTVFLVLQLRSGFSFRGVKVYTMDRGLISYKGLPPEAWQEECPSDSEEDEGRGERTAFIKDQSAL

SMILES	Potency	activity change, negative = inhibition
Cc1cccc(C(=O)Nc2ccc(C(=O)OCc3cc(=O)n4nc(C5CC5)sc4n3)cc2)c1	26.4 µM (active)	
COC(=O)[C@H](Cc1ccc(OC)cc1)NC(=O)[C@H]1CN(S(=O)(=O)c2ccccc2)CCN1S(=O)(=O)c1ccccc1		-9.84%
Cc1ccc(-c2nnc(Nc3ccc(Br)cc3)c3ccccc23)cc1S(=O)(=O)NCc1nc2ccccc2[nH]1	52.7 µM (active)	
O=C(O)c1ccc(-c2cc(C(F)(F)F)ccc2Cl)cc1		-5.57% [at 192 µM]
Cc1c(Cl)cccc1NC(=O)CSc1ncccc1C(=O)Oc1ccccc1Cl		-3.27%
O=C(O[C@@H]1Cc2c(O)cc(O)cc2OC1c1ccc(O)c(O)c1)c1cc(O)c(O)c(O)c1 (stereo not given in full)		-0.672%
Cc1cc(=O)c2c(O)c3c(O)cc(O)c4c5c(O)cc(O)c6c(O)c7c(=O)cc(C)c8c1c2c(c34)c(c65)c78		4.69%
Cc1c2oc3c(C)ccc(C(=O)N[C@@H]4C(=O)N[C@@H](C(C)C)C(=O)N5CCC[C@@H]5C(=O)N(C)CC(=O)N(C)[C@@H](C(C)C)C(=O)O[C@H]4C)c3nc-2c(C(=O)N[C@@H]2C(=O)N[C@@H](C(C)C)C(=O)N3CCC[C@@H]3C(=O)N(C)CC(=O)N(C)[C@@H](C(C)C)C(=O)O[C@H]2C)c(N)c1=O (I: [aThr]V[dP][Sar][NMeV] / II: [aThr]V[dP][Sar][NMeV]; ester I:1-I:C, II:1-II:C; linker I:N-II:N via Actinocin(9to1))		-19.3% [at 57.5 µM]
CN(Cc1ccc(C(=O)O)cc1)c1ccc(OCc2c(-c3c(Cl)cccc3Cl)noc2C2CC2)nc1C(F)(F)F	9.61 µM (active)	
O=C(O)COc1ccc(-c2nccc3c2C(=O)N(Cc2cccc(C(F)(F)F)c2)CC(COc2cccc(F)c2)O3)cc1 (stereo not given)		-11.7%
O=C(OC1Cc2c(O)cc(O)cc2OC1c1cc(O)c(O)c(O)c1-c1c(C2Oc3cc(O)cc(O)c3CC2O)cc(O)c(O)c1O)c1cc(O)c(O)c(O)c1 (stereo not given)	17.5 µM (active)	
O=C(O)c1ccc(-c2ccc(OC(F)(F)F)cc2)cc1		-1.84% [at 192 µM]
COc1ccc(S(=O)(=O)c2c(Nc3cccc(Cl)c3)sc(C(=O)c3ccccc3)c2N)cc1	52.7 µM (active)	
COc1ccccc1N1CCN(CCn2c(=O)c3c(c4ccccc4n3C)n(C)c2=O)CC1	24.1 µM (active)	
COc1cc(C2Nc3ccccc3-c3nnc(SCc4ccc(Cl)cc4)nc3O2)ccc1OCC(=O)O (stereo not given)		-0.643%
C[C@@H](NC(=O)c1ccc(Cl)cc1)c1c(-c2ccc(F)cc2)noc1C(=O)O		-8.53% [at 192 µM]
O=C(O)c1ccc(NS(=O)(=O)c2ccc(Cl)c(C(=O)Nc3ccccc3)c2)cc1		3.92%
O=C(O)Cc1cc(I)c(Oc2cc(I)c(O)c(I)c2)c(I)c1		2.33%
CC(C)c1nn2c(=O)cc(COC(=O)c3ccc(NC(=O)CCc4ccccc4)cc3)nc2s1		-7.26%
O=C(OCC#CCSc1nnc(-c2ccccc2Cl)o1)c1ccc(F)cc1		2.64%

SMILES	Potency	activity change, negative = inhibition
O=C(Nc1ccc(C(=O)OCc2cc(=O)n3c4c(sc3n2)CCCC4)cc1)c1cccc(F)c1	46.9 µM (active)	
O=S(=O)(Nc1ccc(O)c(Sc2nc3ccccc3s2)c1)c1cc(Cl)ccc1Cl		-0.0226%
CN1CCN(C(=O)CCN2C(=O)/C(=C\c3ccccc3F)SC2=S)CC1		-9.74%
O=C(O)c1cccc(-c2cccc(C(F)(F)F)c2)c1		-4.3% [at 192 µM]
O=C(OCC#CCSc1nnc(-c2ccccc2F)o1)c1ccc(F)cc1		-6.5%
O=C(Nc1cccc(C(=O)OCc2cc(=O)n3nc(C4CC4)sc3n2)c1)c1cccc(F)c1	41.8 µM (active)	
COC(=O)c1ccc([C@H]2Nc3ccc(S(=O)(=O)Nc4ccc(C)cc4)cc3[C@H]3C=CC[C@H]32)cc1		-28.2%
O=C(OCc1cc(=O)n2nc(C3CC3)sc2n1)c1cccc(NC(=O)c2ccccc2Cl)c1		-9.76%
Nc1cc(N)c(N=Nc2ccc(S(=O)(=O)Nc3nccs3)cc2)cc1N=Nc1ccc(S(=O)(=O)Nc2nccs2)cc1	39.8 µM (active)	
CCOC(=O)O[C@H](C)OC(=O)C1N2C(=O)[C@H](NC(=O)[C@H](N)c3ccccc3)C2SC1(C)C (stereo not given in full)		-11% [at 57.5 µM]
Cc1ccc(NC(=O)CSc2ncccc2C(=O)Oc2ccccc2Cl)cc1Cl		-21.7%
Clc1nc2n[nH]nc2nc1Cl	39.8 µM (active)	
CC1(COc2ccc(C[C@H]3SC(=O)NC3=O)cc2)CCCCC1		1.72% [at 57.5 µM]
CCCc1nn2c(=O)cc(COC(=O)c3ccccc3NC(=O)c3ccc(Cl)cc3)nc2s1	41.8 µM (active)	
O=C(OCC#CCSc1nnc(-c2cccc3ccccc23)o1)c1ccc(C(F)(F)F)cc1	41.8 µM (active)	
O=c1oc2cc(O)ccc2cc1-c1nc(-c2ccc(Cl)c(Cl)c2)cs1		-11.9%
COc1ccc(-c2nc(C(=O)N3CCN(C)CC3)sc2-c2ccc(OC)cc2)cc1	13.5 µM (active)	
Cc1oc2c(cc(NS(=O)(=O)c3ccc(C(C)C)cc3)c3ccccc32)c1C(=O)OCc1ccccc1		-16.8%
O=C(O)COc1ccc(-c2nccc3c2C(=O)N(Cc2cccc(C(F)(F)F)c2)CC(COc2cccnc2)O3)cc1 (stereo not given)		-13.7%
O=C(O)c1ccc(-c2ccc(C(F)(F)F)cc2)cc1		0.489% [at 192 µM]
